{"source": "PubChem BioAssay AID1508601", "about": "(ICCB-Longwood Screening Facility, Harvard Medical School, 2020)", "key": {"[1]": {"experiment": "nuclear p53 accumulation, HPV+ cells – imaging, p53-positive nuclei imaging, 24 h, 48 h (AID 1508601)", "settings": "24/48 h"}, "[2]": {"target": "Cellular tumor antigen p53 (Homo sapiens) (UniProt P04637)", "sequence (P04637 whole entry, looked up)": "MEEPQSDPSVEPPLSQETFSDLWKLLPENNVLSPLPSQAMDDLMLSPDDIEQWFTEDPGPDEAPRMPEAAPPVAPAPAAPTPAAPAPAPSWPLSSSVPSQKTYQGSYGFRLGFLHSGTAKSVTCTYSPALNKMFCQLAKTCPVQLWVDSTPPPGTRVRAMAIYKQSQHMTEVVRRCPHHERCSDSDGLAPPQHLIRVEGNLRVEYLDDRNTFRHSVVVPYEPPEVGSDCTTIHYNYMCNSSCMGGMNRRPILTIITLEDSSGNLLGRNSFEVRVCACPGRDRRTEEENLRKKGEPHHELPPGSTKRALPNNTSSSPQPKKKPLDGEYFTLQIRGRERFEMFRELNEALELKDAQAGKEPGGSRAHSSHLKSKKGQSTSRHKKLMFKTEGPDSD", "experiment": "nuclear p53 accumulation, HPV+ cells – imaging, p53-positive nuclei imaging, 24 h, 48 h (AID 1508601)", "settings": "24/48 h, stronger effect = higher value"}, "[3]": {"settings": "measured here: cell number at 24 h, Library stock concentration: 10 mM"}, "[4]": {"settings": "measured here: cell number at 48 h, Library stock concentration: 10 mM"}, "[5]": {"settings": "Library stock concentration: 10 mM"}, "[6]": {"settings": "measured here: p53 positive nuclei at 24 h, Library stock concentration: 10 mM"}}, "note": "Among all 5,700 compounds or so, about 85 (1%) were called active. Cut-off read from the data, not from the text of the source: active = p53-positive nuclei above about 36% (passing the limit was not always enough); inactive = the rest. This excerpt belongs to a sample that is enriched for actives.", "data": [{"compound": "Nc1ccn(C2OC(CO)C(O)C2F)c(=O)n1", "note": "(centres undefined)", "values": [{"measurement": "nuclei count, normalised", "setting": "[1]; measured here: cell number at 24 h, Library stock concentration: 500 nM", "result": 115, "unit": "%"}, {"measurement": "nuclei count, normalised", "setting": "[1]; measured here: cell number at 24 h, Library stock concentration: 1.5 uM", "result": 111, "unit": "%"}, {"measurement": "nuclei count, normalised", "setting": "[1]; measured here: cell number at 24 h, Library stock concentration: 4.6 uM", "result": 77, "unit": "%"}, {"measurement": "nuclei count, normalised", "setting": "[1]; measured here: cell number at 24 h, Library stock concentration: 13.7 uM", "result": 64.6, "unit": "%"}, {"measurement": "nuclei count, normalised", "setting": "[1]; measured here: cell number at 24 h, Library stock concentration: 41 uM", "result": 64.5, "unit": "%"}, {"measurement": "nuclei count, normalised", "setting": "[1]; measured here: cell number at 24 h, Library stock concentration: 123 uM", "result": 60.1, "unit": "%"}, {"measurement": "nuclei count, normalised", "setting": "[1]; measured here: cell number at 24 h, Library stock concentration: 370 uM", "result": 55.2, "unit": "%"}, {"measurement": "nuclei count, normalised", "setting": "[1]; measured here: cell number at 24 h, Library stock concentration: 1.111 mM", "result": 59.3, "unit": "%"}, {"measurement": "nuclei count, normalised", "setting": "[1]; measured here: cell number at 24 h, Library stock concentration: 3.333 mM", "result": 55.3, "unit": "%"}, {"measurement": "nuclei count, normalised", "setting": "[1]; [3]", "result": 51.2, "unit": "%"}, {"measurement": "nuclei count, normalised", "setting": "[1]; measured here: cell number at 48 h, Library stock concentration: 500 nM", "result": 115, "unit": "%"}, {"measurement": "nuclei count, normalised", "setting": "[1]; measured here: cell number at 48 h, Library stock concentration: 1.5 uM", "result": 107, "unit": "%"}, {"measurement": "nuclei count, normalised", "setting": "[1]; measured here: cell number at 48 h, Library stock concentration: 4.6 uM", "result": 62, "unit": "%"}, {"measurement": "nuclei count, normalised", "setting": "[1]; measured here: cell number at 48 h, Library stock concentration: 13.7 uM", "result": 51.1, "unit": "%"}, {"measurement": "nuclei count, normalised", "setting": "[1]; measured here: cell number at 48 h, Library stock concentration: 41 uM", "result": 50.8, "unit": "%"}, {"measurement": "nuclei count, normalised", "setting": "[1]; measured here: cell number at 48 h, Library stock concentration: 123 uM", "result": 48.7, "unit": "%"}, {"measurement": "nuclei count, normalised", "setting": "[1]; measured here: cell number at 48 h, Library stock concentration: 370 uM", "result": 44.4, "unit": "%"}, {"measurement": "nuclei count, normalised", "setting": "[1]; measured here: cell number at 48 h, Library stock concentration: 1.111 mM", "result": 46.2, "unit": "%"}, {"measurement": "nuclei count, normalised", "setting": "[1]; measured here: cell number at 48 h, Library stock concentration: 3.333 mM", "result": 45.1, "unit": "%"}, {"measurement": "nuclei count, normalised", "setting": "[1]; [4]", "result": 41.5, "unit": "%"}, {"measurement": "p53-positive nuclei, normalised", "setting": "[2]; Library stock concentration: 500 nM", "result": "-0.105% (inactive)"}, {"measurement": "p53-positive nuclei, normalised", "setting": "[2]; Library stock concentration: 1.5 uM", "result": "-0.0067% (inactive)"}, {"measurement": "p53-positive nuclei, normalised", "setting": "[2]; Library stock concentration: 4.6 uM", "result": "0.019% (inactive)"}, {"measurement": "p53-positive nuclei, normalised", "setting": "[2]; Library stock concentration: 13.7 uM", "result": "0.162% (inactive)"}, {"measurement": "p53-positive nuclei, normalised", "setting": "[2]; Library stock concentration: 41 uM", "result": "0.839% (inactive)"}, {"measurement": "p53-positive nuclei, normalised", "setting": "[2]; Library stock concentration: 123 uM", "result": "0.265% (inactive)"}, {"measurement": "p53-positive nuclei, normalised", "setting": "[2]; Library stock concentration: 370 uM", "result": "0.43% (inactive)"}, {"measurement": "p53-positive nuclei, normalised", "setting": "[2]; Library stock concentration: 1.111 mM", "result": "0.292% (inactive)"}, {"measurement": "p53-positive nuclei, normalised", "setting": "[2]; Library stock concentration: 3.333 mM", "result": "0.443% (inactive)"}, {"measurement": "p53-positive nuclei, normalised", "setting": "[2]; [5]", "result": "0.266% (inactive)"}, {"measurement": "p53-positive nuclei, normalised", "setting": "[2]; measured here: p53 positive nuclei at 24 h, Library stock concentration: 500 nM", "result": -0.0685, "unit": "%"}, {"measurement": "p53-positive nuclei, normalised", "setting": "[2]; measured here: p53 positive nuclei at 24 h, Library stock concentration: 1.5 uM", "result": 0.0513, "unit": "%"}, {"measurement": "p53-positive nuclei, normalised", "setting": "[2]; measured here: p53 positive nuclei at 24 h, Library stock concentration: 4.6 uM", "result": 0.0647, "unit": "%"}, {"measurement": "p53-positive nuclei, normalised", "setting": "[2]; measured here: p53 positive nuclei at 24 h, Library stock concentration: 13.7 uM", "result": -0.0822, "unit": "%"}, {"measurement": "p53-positive nuclei, normalised", "setting": "[2]; measured here: p53 positive nuclei at 24 h, Library stock concentration: 41 uM", "result": 0.108, "unit": "%"}, {"measurement": "p53-positive nuclei, normalised", "setting": "[2]; measured here: p53 positive nuclei at 24 h, Library stock concentration: 123 uM", "result": 0.0172, "unit": "%"}, {"measurement": "p53-positive nuclei, normalised", "setting": "[2]; measured here: p53 positive nuclei at 24 h, Library stock concentration: 370 uM", "result": -0.0726, "unit": "%"}, {"measurement": "p53-positive nuclei, normalised", "setting": "[2]; measured here: p53 positive nuclei at 24 h, Library stock concentration: 1.111 mM", "result": -0.0774, "unit": "%"}, {"measurement": "p53-positive nuclei, normalised", "setting": "[2]; measured here: p53 positive nuclei at 24 h, Library stock concentration: 3.333 mM", "result": 0.296, "unit": "%"}, {"measurement": "p53-positive nuclei, normalised", "setting": "[2]; [6]", "result": -0.0521, "unit": "%"}]}, {"compound": "CC(C)(C)Nc1nc2cc(Cl)c(Cl)cc2nc1S(C)(=O)=O", "values": [{"measurement": "nuclei count, normalised", "setting": "[1]; measured here: cell number at 24 h, Library stock concentration: 46 uM", "result": 108, "unit": "%"}, {"measurement": "nuclei count, normalised", "setting": "[1]; measured here: cell number at 24 h, Library stock concentration: 278 uM", "result": 105, "unit": "%"}, {"measurement": "nuclei count, normalised", "setting": "[1]; measured here: cell number at 24 h, Library stock concentration: 1.67 mM", "result": 93.6, "unit": "%"}, {"measurement": "nuclei count, normalised", "setting": "[1]; [3]", "result": 44.4, "unit": "%"}, {"measurement": "nuclei count, normalised", "setting": "[1]; measured here: cell number at 48 h, Library stock concentration: 46 uM", "result": 118, "unit": "%"}, {"measurement": "nuclei count, normalised", "setting": "[1]; measured here: cell number at 48 h, Library stock concentration: 278 uM", "result": 109, "unit": "%"}, {"measurement": "nuclei count, normalised", "setting": "[1]; measured here: cell number at 48 h, Library stock concentration: 1.67 mM", "result": 106, "unit": "%"}, {"measurement": "nuclei count, normalised", "setting": "[1]; [4]", "result": 50, "unit": "%"}, {"measurement": "p53-positive nuclei, normalised", "setting": "[2]; Library stock concentration: 46 uM", "result": "-0.222% (inactive)"}, {"measurement": "p53-positive nuclei, normalised", "setting": "[2]; Library stock concentration: 278 uM", "result": "-0.1% (inactive)"}, {"measurement": "p53-positive nuclei, normalised", "setting": "[2]; Library stock concentration: 1.67 mM", "result": "-0.239% (inactive)"}, {"measurement": "p53-positive nuclei, normalised", "setting": "[2]; [5]", "result": "1.33% (inactive)"}, {"measurement": "p53-positive nuclei, normalised", "setting": "[2]; measured here: p53 positive nuclei at 24 h, Library stock concentration: 46 uM", "result": -0.151, "unit": "%"}, {"measurement": "p53-positive nuclei, normalised", "setting": "[2]; measured here: p53 positive nuclei at 24 h, Library stock concentration: 278 uM", "result": -0.151, "unit": "%"}, {"measurement": "p53-positive nuclei, normalised", "setting": "[2]; measured here: p53 positive nuclei at 24 h, Library stock concentration: 1.67 mM", "result": 0.616, "unit": "%"}, {"measurement": "p53-positive nuclei, normalised", "setting": "[2]; [6]", "result": 1.86, "unit": "%"}]}, {"compound": "CC(C)CC1(CO)CCCN(C(=O)c2cccc(C#CC(C)(C)O)c2)C1", "note": "(centres undefined)", "values": [{"measurement": "nuclei count, normalised", "setting": "[1]; measured here: cell number at 24 h, concentration not given here", "result": 99, "unit": "%"}, {"measurement": "nuclei count, normalised", "setting": "[1]; measured here: cell number at 48 h, concentration not given here", "result": 100, "unit": "%"}, {"measurement": "p53-positive nuclei, normalised", "setting": "[2]; concentration not given here", "result": "0.108% (inactive)"}, {"measurement": "p53-positive nuclei, normalised", "setting": "[2]; measured here: p53 positive nuclei at 24 h, concentration not given here", "result": 0.27, "unit": "%"}]}, {"compound": "O=C(O)C1=CC(O)C(O)C(O)C1", "note": "(centres undefined)", "values": [{"measurement": "nuclei count, normalised", "setting": "[1]; measured here: cell number at 24 h, Library stock concentration: 3.33 mM", "result": 109, "unit": "%"}, {"measurement": "nuclei count, normalised", "setting": "[1]; measured here: cell number at 48 h, Library stock concentration: 3.33 mM", "result": 109, "unit": "%"}, {"measurement": "p53-positive nuclei, normalised", "setting": "[2]; Library stock concentration: 3.33 mM", "result": "-0.187% (inactive)"}, {"measurement": "p53-positive nuclei, normalised", "setting": "[2]; measured here: p53 positive nuclei at 24 h, Library stock concentration: 3.33 mM", "result": -0.275, "unit": "%"}]}]}
